A selection: hits, their analogues and other compounds. The true share with any hit is near 11%.
Pf growth 96h = Primary qHTS for delayed death inhibitors of the malarial parasite plastid, 96 hour incubation; actives 6.9% (n = 320,000); Potency, µM (titrated, usually from 28.7 µM), for inactives: at the highest dose activity change, negative = inhibition, actives largely listed as inhibitors; P. falciparum luciferase reporter growth, 96 h; AID 504834, 2011
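Luminescence readout: decreased luciferase signal marks inhibited growth of reporter-expressing P. falciparum in infected red cells (2% hematocrit, 0.05% parasitemia final), exposed to compound two generations (96 h, 37 C, 5% CO2).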
AmpC inh detg = qHTS Inhibitors of AmpC Beta-Lactamase (assay with detergent). P00811. AmpC hydrolysis of nitrocefin, absorbance 480 nm, 0.01% Triton. Potency, µM (series often up to 114 µM), for inactives: at the highest dose activity change, negative = inhibition, usual class: inhibitors. actives 0.041% (n = 370,000). AID 485294, 2010;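 further: 0% = no-compound wells and -100% = no-enzyme wells; nearly all actives have a fitted effect of over 25% in size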
Target sequence (P00811 whole entry, looked up): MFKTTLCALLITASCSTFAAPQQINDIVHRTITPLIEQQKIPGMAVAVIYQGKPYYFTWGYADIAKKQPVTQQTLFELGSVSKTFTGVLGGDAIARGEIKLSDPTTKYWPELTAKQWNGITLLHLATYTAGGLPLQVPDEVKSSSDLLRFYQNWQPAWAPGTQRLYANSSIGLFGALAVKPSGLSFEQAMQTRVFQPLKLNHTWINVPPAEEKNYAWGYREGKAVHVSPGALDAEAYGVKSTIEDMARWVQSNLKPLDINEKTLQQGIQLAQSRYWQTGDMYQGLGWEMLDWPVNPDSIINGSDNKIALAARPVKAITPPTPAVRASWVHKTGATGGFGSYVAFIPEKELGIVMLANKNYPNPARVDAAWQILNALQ
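AmpC (5.3 nM in the dispensed reagent) in 20 mM phosphate pH 7.0 with 0.01% (detergent screen) or 0.0001% Triton X-100 was preincubated with compounds for 15 min at room temperature. Nitrocefin was then added from an 800 uM solution, and hydrolysis was followed at 480 nm.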
HCV inh = qHTS Assay for Inhibitors of Hepatitis C Virus (HCV). actives 3.4% (n = 340,000). Potency, µM (top dose mostly 41.8 µM), inactives show at the top dose activity change, negative = inhibition, actives largely listed as inhibitors. Huh7.5.1 HCVcc-Cre infection, luciferase reporter, 44 h. AID 651820, 2012
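Cells seeded at 1,000/well and cultured 4 h, then compounds added followed by HCVcc-Cre virus (~0.5 moi). After 44 h further culture, luciferase substrate was added, plates held 15 min at room temperature, and luminescence read for 15 sec.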
AmpC inh no detg = qHTS Inhibitors of AmpC Beta-Lactamase (assay without detergent) | AmpC nitrocefin hydrolysis, absorbance 480 nm, 0.0001% Triton | actives 0.52% (n = 330,000) | P00811 | Potency, µM (top dose mostly 57.1 µM), without a hit: top-dose activity change, negative = inhibition, most hits filed as inhibitors;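 further: plate controls were no compound for no effect and no enzyme for full effect; nearly all actives have a fitted effect of over 20% in size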
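AmpC (5.3 nM in the dispensed reagent) in 20 mM phosphate pH 7.0 with 0.01% (detergent screen) or 0.0001% Triton X-100 was preincubated with compounds for 15 min at room temperature. Nitrocefin was then added from an 800 uM solution, and hydrolysis was followed at 480 nm.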
Pf growth 48h = Primary qHTS for delayed death inhibitors of the malarial parasite plastid, 48 hour incubation. Potency, µM (series often up to 28.7 µM), without a hit: top-dose activity change, negative = inhibition, actives largely listed as inhibitors. AID 504832, 2011. P. falciparum luciferase growth in erythrocytes, 48 h. actives 5.9% (n = 310,000)
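Compounds are pin-transferred into medium, infected erythrocytes (2% hematocrit, 0.1% parasitemia final) are added, and plates sit one parasite generation at 37 C in 5% CO2. Detection reagent is then added and luminescence measured.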
AMA1 RON2 block = qHTS for Inhibitors of AMA1-RON; Towards Development of Antimalarial Drug Lead: Primary Screen; Plasmodium falciparum AMA1 (3D7) - RON2 peptide interaction; AlphaScreen AMA1-biotinylated RON2 peptide binding; Potency, µM (titrated, usually from 58.2 µM), for inactives: at the highest dose activity change, negative = inhibition, actives largely listed as inhibitors; actives 0.2% (n = 360,000); AID 720542, 2013;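 further: 0% = vehicle wells and -100% = peptide control; nearly all actives have a fitted effect of over 45% in size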
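AMA1 (3D7) with his tag at 25 nM final met compounds first, then biotinylated RON2 peptide at 25 nM; detection used donor plus acceptor beads, 10 µg/mL apiece, read by AlphaScreen after 30 min at room temperature.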
An asterisk follows results filed as active; ? = inconclusive; . = no result given; [ ] = dose if it differs, or a comment. The call rests on the fitted dose curve; in most records, active means well fitted curve in the direction sought with a large enough effect; inconclusive means small, poorly fitted or top-dose-only effect, or another doubt; inactive means no such curve, though single readings can be large; an effect the other way counts as inactive or inconclusive. Unless noted, on the % scale 0 is the no-effect control and ±100 the full control effect; potency means the concentration at half of the fitted maximal effect.

SMILES	Pf growth 96h	AmpC inh detg	HCV inh	AmpC inh no detg	Pf growth 48h	AMA1 RON2 block
COc1cc(C(Nc2ccc(S(=O)(=O)N3CCC(C)CC3)cc2)C(=O)NCC2CCCO2)cc(OC)c1OC (stereo not drawn)	?	-18%	-17%	233%	13µM*	8%
COc1ccc(-c2nc(Cn3c(SCc4ccccc4F)nc4ccncc43)c(C)o2)cc1	4.7µM*	?	?	20%	.	9%
Cc1ccc(S(=O)(=O)N2[C@@H](c3ccccc3F)C(C(=O)O)=CC[C@H]2c2ccc3c(c2)OCO3)cc1	12µM*	0%	-11%[8.37 µM]	-27%	?	-5%
COc1ccc(CCN(C(=O)C(F)(F)F)C(C(=O)NC2CCCCC2)c2ccc(C)s2)cc1OC (stereo not drawn)	?	-3%	?	0%	4.1µM*	1%
COc1ccc(C(=O)c2c3ccc(C(F)(F)F)cc3[n+]([O-])n2CCCC(N)=O)cc1	?	-14%	20%	-1%	?	8%
CCCCOc1ccc(-c2c(C#N)c(N)nc(SCC(N)=O)c2C#N)cc1	?	1%	5µM*	3%	?	-3%
CCOc1ccc(-c2cc(N)n(S(=O)(=O)c3ccc(OC)c(OC)c3)n2)cc1	?	-7%	22µM*	0%	.	7%
Cc1ccc(NCc2nnc(SCC(=O)N3CCc4ccccc43)n2C)cc1	4.7µM*	-11%	-25%	1%	-28%	-13%
CCn1c(CNC(=O)C23CC4CC(CC(C4)C2)C3)nnc1SCC(=O)Nc1ccc(F)cc1	.	14%	.	.	.	.
O=C(Cn1cnc([N+](=O)[O-])c1)NCc1ccc(F)cc1	6.6µM*	?	10%	-12%	1%	-2%
COc1cc2nc(N(C)CCCNC(=O)[C@@H]3CCCO3)nc(N)c2cc1OC	1%[12.8 µM]	.	.	.	-7%[12.8 µM]	.
COc1ccc(NC(=O)Nc2cccc(F)c2)c(OC)c1	-18%	-11%	-27%	-29%	-24%[5.75 µM]	?
COc1ccc(/C=N/Nc2nc(-c3ccc(Cl)cc3)cc(C(F)(F)F)n2)c(OC)c1	19%	-6%	-11%	-40%	-11%	-16%
Cc1cc(NC(=O)CSc2nnnn2C2CCCC2)no1	7.4µM*	?	8%	-31%	15%	33%
N#Cc1c(N(CCO)CCO)nc(N)c2c(N)nc3c(c12)CC(=O)N3CC1CCCO1 (stereo not drawn)	31%	-2%	19%	97%	2%	2%
COc1cccc(NC(=O)CSCn2nnc3c(=O)[nH]c(Cc4ccc(F)cc4)nc32)c1	.	6%	.	.	.	.
O=C(CSc1nnc(-c2ccncc2)n1-c1ccccc1)Nc1ccc(Br)cc1	.	-5%	.	.	.	.
COc1cc(OC)c2c(-c3ccccc3)cc(=O)oc2c1C(CC(=O)N1CCOCC1)c1ccc(N(C)C)cc1 (stereo not drawn)	?	6%	-17%	169%	7.4µM*	?
COc1c(O)cc2c(c1O)[C@@H]1O[C@@H](CO)[C@@H](O)[C@@H](O)[C@@H]1OC2=O	-19%[12.8 µM]	.	.	.	-10%[12.8 µM]	.
CCCCCn1cc2c(c1-c1ccccc1Br)c(=O)n(C)c(=O)n2C	.	25%	.	.	.	.
CC(C)OC(=O)C1C(=O)CC(C)(O)C(C(=O)OC(C)C)C1c1cccc(O)c1 (stereo not drawn)	4.1µM*	-3%	3%	-5%	-3%	-1%
CCN(CC)c1nc2c3c(nc4c(c3c1C#N)CC(=O)N4c1ccc(Cl)cc1)NC(C)=N2	4.7µM*	-4%	?	5%	17µM*	3%
Cn1nc(CC(=O)NCc2ccc(F)cc2)c2ccccc2c1=O	?	?	11µM*	-17%	.	-3%
O=C(CNC(=O)C12CC3CC(CC(C3)C1)C2)N1CCN(S(=O)(=O)c2cccs2)CC1	?	?	?	6%	?	-10%
COc1cc(C2C3=C(CC(C)(C)CC3=O)N(C)C3=C2C(=O)CC(C)(C)C3)ccc1O	0%	2%	2%	1%	11%	4%
SMILES	Pf growth 96h	AmpC inh detg	HCV inh	AmpC inh no detg	Pf growth 48h	AMA1 RON2 block
CN(CC(=O)Nc1ccc(F)c(F)c1)S(=O)(=O)c1cccc2cccnc12	13µM*	3%	?	-30%	2%	-9%
OCC1(CCOc2ccccc2)CCN(Cc2cccn2-c2ncccn2)CC1	-93%	-2%	0%	49%	?	-5%
CCCCN(C)C(=O)Cn1c(=O)oc2cc(S(=O)(=O)N3CC(C)CC(C)C3)ccc21 (stereo not drawn)	13µM*	-14%	-9%	44%	?	0%
O=C(CSc1nc2ccccc2nc1Cc1ccc(Cl)cc1)N1CCc2ccccc21	.	23%	.	.	.	.
CCOC(=O)N1CCc2c(sc(NC(=O)c3ccc(S(=O)(=O)N4CCCC4)cc3)c2C#N)C1	?	?	?	-36%	12µM*	-1%
CCCC(=O)Nc1ccc2nc(SCCOc3ccccc3)sc2c1	.	-2%	.	.	.	.
Cc1ccc(NC(=O)CNc2cccc(C)c2C)c(C)c1	?	-12%	?	-27%	-29%	-7%
CCOC(=O)c1ccc(NC(=O)c2nc[nH]c2C(=O)N[C@@H](CC(C)C)C(=O)OC(C)(C)C)cc1	9.3µM*	6%	35%	-2%	7.4µM*	158%
CCn1c(NC(=O)c2ccccc2)nc2ccccc21	10µM*	-12%	7%	-54%	12µM*	60%
Cc1ccc([N+](=O)[O-])cc1-c1ccc(/C=C(\C#N)c2[nH]nc(N)c2C#N)o1	108%	2%	?	32µM*	?	-2%[11.6 µM]
Cn1c(C(=O)N2CCN(c3ncccn3)CC2)cc2c(=O)n(C)c3ccccc3c21	10µM*	?	-6%	13%	.	-7%
CCOc1cc(-c2nnc(SCC(=O)NCc3ccccc3)nc2-c2ccc(OC)c(OCC)c2)ccc1OC	.	-7%	.	.	.	.
O=C(NCc1ccc(F)cc1)C(=O)NCC(c1ccc2c(c1)OCO2)N1CCOCC1 (stereo not drawn)	.	6%	.	.	.	.
CCOc1ccccc1NC(=O)c1ccccc1-c1nc(-c2ccccc2OC)no1	?	-14%	11µM*	13%	?	5%
COc1ccccc1CNc1ccc(-c2nc(-c3ccncc3)no2)cc1[N+](=O)[O-]	.	-10%	.	.	.	.
O=C(COc1ccc([N+](=O)[O-])cc1)Nc1ccncc1	?	-10%	?	-29%	31%[5.75 µM]	-4%
COc1ccc2sc(-c3ccc(SC)cc3)c(C#CC(C)(C)O)c2c1	?	-11%	2.8µM*	55%	0%	-7%
Cc1ccc(C)c(-c2csc(-c3c(N)c(C(=O)c4ccc5c(c4)OCO5)n4ccccc34)n2)c1	.	21%	.	.	.	.
O=C(NC1(C(F)(F)F)C(=O)Nc2c1c(=O)[nH]c(=O)n2CCc1ccccc1)c1ccc(Cl)cc1Cl (stereo not drawn)	.	0%	.	.	.	.
COc1ccc(-c2nc3scc(CCNS(=O)(=O)c4c(C)noc4C)n3n2)cc1OC	.	3%	.	.	.	.
CC(C)CSc1nnc(-c2ccccc2)c(-c2ccccc2)n1	.	-10%	.	.	.	.
